Screening data from PubChem.
Shown are actives, neighbours in structure and some others; about 1.9% of the full set was active somewhere.
PGE2 EP2 inh = human EP2 receptor antagonists, primary screen, TR-FRET cAMP, C6 glioma cells. C6 glioma cells expressing human EP2; cells stimulated with saturating PGE2. 260,000 compounds, 0.52% hits. inhibition, % at 25 µM. Prostaglandin E2 receptor EP2 subtype (Homo sapiens), P43116;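 active = percent inhibition above 40 after rounding to a whole number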;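 also: rat C6 glioma host cells with rolipram phosphodiesterase inhibitor present; the protocol text gives 20 µM as final concentration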
Target sequence (P43116 whole entry, looked up): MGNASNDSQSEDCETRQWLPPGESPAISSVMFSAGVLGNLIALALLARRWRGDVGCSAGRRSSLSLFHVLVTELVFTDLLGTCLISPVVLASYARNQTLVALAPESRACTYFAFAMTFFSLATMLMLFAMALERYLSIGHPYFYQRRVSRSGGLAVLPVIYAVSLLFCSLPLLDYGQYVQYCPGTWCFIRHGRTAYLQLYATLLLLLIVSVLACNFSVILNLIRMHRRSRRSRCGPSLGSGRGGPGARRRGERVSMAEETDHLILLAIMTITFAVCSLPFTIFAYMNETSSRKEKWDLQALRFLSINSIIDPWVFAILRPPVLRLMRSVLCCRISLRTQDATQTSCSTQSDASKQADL
S1P4 agonist = S1P4 receptor agonists, primary screen, cell-based; activation, % at 4.98 µM; S1P4-expressing cell line, agonist reporter assay; 220,000 compounds, 0.35% hits; AID 1509, 2009; Sphingosine 1-phosphate receptor 4 (Homo sapiens), O95977; in the data active = activation above about 11%
S1P3 antagonist = S1P3 receptor antagonists, primary screen, cell-based; Sphingosine 1-phosphate receptor 3 (Homo sapiens), Q99500; CHO S1P3 NFAT-BLA reporter, FRET fluorescence, antagonist mode; inhibition, % at 4.98 µM; 170,000 compounds, 0.27% hits; AID 485, 2006;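 active = inhibition above the plate cutoff, the mean inhibition of test wells on that plate plus 3 SD, cut at about 28% in these data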;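 also: cells challenged with S1P at its EC80 of 0.8 µM; blue over green emission ratio from cleaved BLA substrate after 4 h stimulation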
Target sequence (Q99500 whole entry, looked up): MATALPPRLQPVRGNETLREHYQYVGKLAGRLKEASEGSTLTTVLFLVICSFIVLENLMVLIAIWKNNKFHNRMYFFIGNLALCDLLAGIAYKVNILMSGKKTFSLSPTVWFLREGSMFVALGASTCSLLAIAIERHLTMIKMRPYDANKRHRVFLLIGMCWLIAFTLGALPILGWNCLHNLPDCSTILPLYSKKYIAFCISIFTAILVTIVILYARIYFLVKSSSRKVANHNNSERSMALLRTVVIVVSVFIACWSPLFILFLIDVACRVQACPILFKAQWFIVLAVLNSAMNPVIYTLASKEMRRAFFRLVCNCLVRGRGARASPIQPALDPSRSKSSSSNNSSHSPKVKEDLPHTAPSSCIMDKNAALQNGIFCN
S1P4 antagonist = S1P4 receptor antagonists, primary screen, cell-based; S1P4-expressing cells, antagonist mode, reporter read-out; inhibition, % at 4.98 µM; Sphingosine 1-phosphate receptor 4 (Homo sapiens), O95977; 220,000 compounds, 0.26% hits; in the data active = inhibition above about 29%
EP2 modulator = EP2 receptor modulators, cAMP readout, primary screen, cell-based, HTRF cAMP, PGE2 stimulation; AID 940, 2007; 260,000 compounds, 0.83% hits; Prostaglandin E2 receptor EP2 subtype (Homo sapiens), P43116; EP2-expressing cells, cAMP HTRF FRET, PGE2 co-stimulation; induction, % at 25 µM;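 active = compounds whose cAMP rise, as percent of the full-agonist control response, exceeds 60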;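 also: rat C6 glioma line stably carrying human EP2 under a CMV promoter; the protocol text gives 20 µM as final concentration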
EP2 confirm = cAMP induction in EP2, EP4, beta2-AR and parental cells, confirmation, counter-screen for EP2 modulator project, cell-based, five parallel assays, C6 glioma, HEK293. calls only at 20 µM (by protocol). shares compounds with EP2 modulator. AID 1080, 2008. cAMP HTRF induction; plus low (about EC15) PGE2 agonist. 1,300 compounds, 47% hits;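 active = cAMP induction above 50% in the main assay while under 30% in all four parallel counter assays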;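 also: rat C6 glioma cells stably expressing human EP2 receptor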
Each line names hits and unclear results; the compound was inactive in the other large screens (follow-up assays come after a bar, where shown).

Oc1ccc2ccccc2c1N=Nc1ccccc1F	none
COc1cccc(N=c2oc3c(C)ncc(CO)c3cc2C(=O)Nc2ccccc2OC)c1	EP2 modulator 67.8 (no result: PGE2 EP2 inh, S1P3 antagonist) | EP2 confirm inactive
O=C(CC(Sc1ccccc1)c1cccs1)c1ccco1 (centres undefined)	EP2 modulator 88.8 | EP2 confirm inactive
O=c1[nH]c2cc3c(cc2cc1C(c1nnnn1C1CCCC1)N1CCCC1)OCO3 (centres undefined)	none (no result: S1P4 agonist, S1P3 antagonist, S1P4 antagonist)
COc1cccc(CN2CCc3nc(N4CCC(C)CC4)[nH]c(=O)c3C2)c1	none (no result: S1P4 agonist, S1P3 antagonist, S1P4 antagonist)
CN=Cc1nc(-c2ccccc2)oc1O	none (no result: S1P3 antagonist)
COCCn1c(=O)c2ccccc2c2ccccc2c1=O	none
C=C(C)Cn1c(C)cc(C)c(S(=O)(=O)c2ccc(C)cc2)c1=O	EP2 modulator 86.6 | EP2 confirm active
CCC(=O)Nc1nnc(SCC(=O)c2ccc3c(c2)Cc2ccccc2-3)s1	none (no result: PGE2 EP2 inh, S1P3 antagonist)
COc1cc(-c2noc(-c3cccc(Cl)c3)n2)cc(OC)c1OC	none | EP2 confirm active
COc1ccc(N2CN=c3s/c(=C4\C(=O)Nc5ccc(C)cc54)c(=O)n3C2)cc1	none (no result: S1P4 agonist, S1P3 antagonist, S1P4 antagonist)
CCNc1nc(Sc2ccc(C)cc2)cc(C(F)(F)F)n1	none (no result: S1P3 antagonist)
O=C(CO/N=C/c1ccccc1)N1c2ccccc2Oc2ccccc21	EP2 modulator 65.5 (no result: S1P3 antagonist) | EP2 confirm inactive
c1ccc(Cn2c(-c3ccccc3)nc3nc4ccccc4nc32)cc1	EP2 modulator 67.0 | EP2 confirm active
CCc1ccc2[nH]c(=O)c(C(c3nnnn3C(C)(C)C)N(Cc3ccccc3)Cc3ccco3)cc2c1 (centres undefined)	none (no result: S1P4 agonist, S1P3 antagonist, S1P4 antagonist)
COc1ccccc1N(C(=O)Cn1nnc(-c2ccc(F)cc2)n1)C(C)C(=O)NC1CCCC1 (centres undefined)	none (no result: S1P4 agonist, S1P3 antagonist, S1P4 antagonist)
O=c1[nH]c(SCc2cccc(Cl)c2)nc2c1CCCC2	EP2 modulator 66.0 (no result: S1P3 antagonist) | EP2 confirm inactive
Cc1nc2ccccc2n1CC(=O)N1CC(=O)Nc2ccccc21	none
COc1ccc(-c2cc(-c3ccccc3O)[nH]n2)cc1OC	none
CC1CCc2c(sc3ncn4c(=O)n(CC(=O)N5CCCCC5)nc4c23)C1 (centres undefined)	none (no result: PGE2 EP2 inh, S1P4 agonist, S1P3 antagonist, S1P4 antagonist)
C=C(C)COc1ccc2c(c1)CC[C@@H]1[C@H]3C/C(=N/O)C(=O)[C@]3(C)CC[C@@H]21	EP2 modulator 63.1 (no result: S1P4 agonist, S1P3 antagonist, S1P4 antagonist) | EP2 confirm inactive
CCC(C)(C)NC(=O)CN(C(=O)CCC(=O)Nc1nccs1)c1cccc(F)c1	none (no result: S1P4 agonist, S1P3 antagonist, S1P4 antagonist)
COc1ccc(-c2cc(C(F)F)n3ncc(C(=O)N4CCCC4)c3n2)cc1	none (no result: S1P4 agonist, S1P3 antagonist, S1P4 antagonist)
O=C(N1CCCC(c2nc(-c3ccncc3)n[nH]2)C1)C1(c2ccccc2)CC1 (centres undefined)	none (no result: PGE2 EP2 inh, S1P4 agonist, S1P3 antagonist, S1P4 antagonist)
CCn1nnc(NC(=O)COc2ccc(C)cc2C)n1	none (no result: S1P4 agonist, S1P3 antagonist, S1P4 antagonist)
COc1ccc(-c2nnc3ccc(SCC(=O)Nc4nc5ccccc5s4)nn23)cc1OC	EP2 modulator 65.9 | EP2 confirm inactive
COc1ccc(S(=O)(=O)N(Cc2ccccc2)Cc2nc(-c3ccccc3)no2)cc1	none | EP2 confirm active
C[C@@H]1CC[C@H]2C(C)(C)C3CC12CC[C@@]3(C)O (some centres undefined)	EP2 modulator 65.4 (no result: S1P4 agonist, S1P3 antagonist, S1P4 antagonist) | EP2 confirm active
Cc1ccc(Cl)cc1NC(=S)N(Cc1ccco1)C(C)c1cccs1 (centres undefined)	EP2 modulator 63.2 | EP2 confirm inactive
COCCn1c(SCC(=O)NCCc2ccccc2)nnc1-c1ccco1	EP2 modulator 66.6 | EP2 confirm inactive
COc1ccc(-c2noc(-c3ccccc3C(=O)Nc3cccnc3)n2)cc1	none | EP2 confirm active
COc1cc2c3cc1Oc1cc(ccc1O)C[C@@H]1c4c(cc(OC)c(O)c4Oc4ccc(cc4)C[C@@H]3N(C)CC2)CC[N+]1(C)C	none (no result: S1P4 agonist, S1P3 antagonist, S1P4 antagonist)
CCOc1ccccc1NC(=O)c1ccccc1-c1nc(-c2ccccc2)no1	EP2 modulator 66.3 | EP2 confirm inactive
COc1ccc(CCN(Cc2nc(-c3ccccc3)no2)Cc2nc(-c3ccccc3)no2)cc1OC	none | EP2 confirm inactive
Cn1c(=O)c2c(ncn2CC(=O)N2C3CCC2CC(c2ccc(F)cc2)C3)n(C)c1=O (centres undefined)	none (no result: PGE2 EP2 inh, S1P4 agonist, S1P3 antagonist, S1P4 antagonist)
O=C(c1cc(-c2ccccn2)nc2ccc(Br)cc12)N1CCc2ccccc2C1	EP2 modulator 65.7 (no result: PGE2 EP2 inh, S1P3 antagonist) | EP2 confirm inactive
CSc1ncc(CN2CCc3c([nH]c4ccccc34)C2c2cccc(C)n2)cn1 (centres undefined)	none
COC(=O)c1c(NC(=O)CSc2nnc(-c3ccco3)n2Cc2ccccc2)sc(C)c1C	none (no result: S1P3 antagonist) | EP2 confirm inactive
O=C(c1ccc(Cl)cc1)c1oc2ccccc2c1CS(=O)c1ccccc1 (centres undefined)	EP2 modulator 71.2 (no result: S1P3 antagonist) | EP2 confirm active
CS(=O)(=O)n1nc(-c2ccc(Cl)cc2)nc1N	none
CCOCCCNC(=O)CSc1nc(-c2ccc(F)cc2)nc2ccc(CC)cc12	none (no result: S1P4 agonist, S1P3 antagonist, S1P4 antagonist)
CC1=C(C(=O)OCc2ccccc2)C(c2ccc(Cl)cc2Cl)NC(=O)N1CCCCCC(=O)O (centres undefined)	EP2 modulator 66.0 | EP2 confirm inactive
C=CCn1c(=O)c2c(nc(-c3ccc(S(=O)(=O)O)cc3)n2C)n(C)c1=O	EP2 modulator 66.2 (no result: S1P4 agonist, S1P3 antagonist, S1P4 antagonist) | EP2 confirm inactive
CCOc1cccc(CNc2ccc(O)cc2)c1OCc1ccc(Cl)cc1	EP2 modulator 77.4 (no result: S1P3 antagonist) | EP2 confirm active
CN1C(=O)/C(=C/c2ccccc2OCc2cccc(F)c2)N(C)C1=S	EP2 modulator 70.0 (no result: S1P3 antagonist) | EP2 confirm active
CCOc1ccc(OCC)c(N=c2oc3c(C)ncc(CO)c3cc2C(N)=O)c1	none (no result: PGE2 EP2 inh)
COc1cc(-c2nc(-c3cccc(C)c3)no2)cc(OC)c1OC	EP2 modulator 61.0 | EP2 confirm inactive
Cc1ccc(CSc2nc3ccccc3cc2C=O)cc1	EP2 modulator 70.7 (no result: S1P3 antagonist) | EP2 confirm inactive
COc1cccc2c(Nc3ccc(C(C)=O)cc3)cc(C)nc12	none (no result: S1P4 agonist, S1P3 antagonist, S1P4 antagonist)
COC(=O)[C@@H]1[C@H]2C[C@H]3c4[nH]c5ccccc5c4CCN3C[C@@H]2CC[C@@H]1O	none (no result: S1P4 agonist, S1P3 antagonist, S1P4 antagonist)
NCCc1c(-c2ccccc2)n(-c2ccccc2)c2ccccc12	EP2 modulator 71.8 | EP2 confirm active
Cc1cc(-c2cnc(C)nc2C2CCN(C(=O)Cc3cccs3)CC2)on1	none (no result: PGE2 EP2 inh, S1P4 agonist, S1P3 antagonist, S1P4 antagonist)
CCCCn1c(=O)c2ccccc2c2ccccc2c1=O	EP2 modulator 82.4 | EP2 confirm active
O=C(CCN1CCCCC1c1cccnc1)NCc1ccccc1 (centres undefined)	none
CCOC(=O)CCCCCCCCCCCCC1C=CCC1 (centres undefined)	none (no result: S1P4 agonist, S1P3 antagonist, S1P4 antagonist) | EP2 confirm active
CC(=O)O[C@@H]1CC2C(C)(C)[C@@H](O)CC[C@]2(C)C2CC[C@@]3(C)[C@H](c4ccoc4)OC(=O)[C@H]4O[C@]43[C@@]21C (some centres undefined)	none (no result: S1P4 agonist, S1P3 antagonist, S1P4 antagonist)
O=Cc1cc2ccccc2nc1SCc1ccc(Cl)cc1	none (no result: S1P3 antagonist)
Cc1ccc(C)c(NC(=S)N(Cc2ccco2)C(C)c2cccs2)c1 (centres undefined)	EP2 modulator 68.0 | EP2 confirm inactive
COC(=O)CSc1ccc(C#N)c(SCC(=O)OC)c1	none (no result: S1P3 antagonist)
